According to the supplement of paper PMC6555819:

How the values were obtained:
Experiment in all cases: PBM binding z-score (relative to random genomic background probes); higher = stronger binding; sequences stand for … in GC…GCGATTGACAGCGTAGAATGAAGG
[1] = system: FXR:RXRa (NR concentration 270 nM, RXRa partner concentration 90 nM)
Procedure, shortened: (§1)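 Binding buffer was PBS pH 7.4 with 2% milk, 0.02% Triton X-100, 1 mM DTT, 0.2 mg/mL BSA and 0.4 mg/ml salmon testes DNA. In it, ligand-free nuclear receptor dimers were incubated 1 h on custom Agilent 4×180K protein-binding microarrays carrying double-stranded probes. Antibodies against each partner (one per run) detected binding, and z-scores were calculated against random background probes after regression normalization of scanned fluorescence.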

[2] = system: LXRa:RXRa (NR concentration 270 nM, RXRa partner concentration 90 nM)
Procedure, shortened: as §1

[3] = system: LXRa homodimer (NR concentration 270 nM)
Procedure, shortened: as §1

[4] = system: LXRb:RXRa (NR concentration 270 nM, RXRa partner concentration 90 nM)
Procedure, shortened: as §1

[5] = system: LXRb homodimer (NR concentration 270 nM)
Procedure, shortened: as §1

[6] = system: PPARa:RXRa (NR concentration 270 nM, RXRa partner concentration 90 nM)
Procedure, shortened: as §1

[7] = system: PPARg:RXRa (NR concentration 180 nM, RXRa partner concentration 90 nM)
Procedure, shortened: as §1

[8] = system: PPARg:RXRa 270nM:90nM, anti-RXR (NR concentration 270 nM, RXRa partner concentration 90 nM)
Procedure, shortened: as §1

[9] = system: PPARg:RXRa 30nM:10nM, anti-RXR (NR concentration 30 nM, RXRa partner concentration 10 nM)
Procedure, shortened: as §1

[10] = system: PPARg:RXRa 90nM:30nM, anti-RXR (NR concentration 90 nM, RXRa partner concentration 30 nM)
Procedure, shortened: as §1

Sequence	PBM binding z-score [1]	PBM binding z-score [2]	PBM binding z-score [3]	PBM binding z-score [4]	PBM binding z-score [5]	PBM binding z-score [6]	PBM binding z-score [7]	PBM binding z-score [8]	PBM binding z-score [9]	PBM binding z-score [10]
TCTATTAGTTGAGTAGGGCAACCGAAACAGCGGA	0.117	-0.0688	-0.201	0.0431	0.0555	0.964	0.351	1.65	3.14	2.23
CCGACTGGGGCAAGGTTACCATAACGCACAGCCA	0.287	0.668	-0.166	0.835	-1.25	2.12	2.78	3.43	1.23	2.86
CAGCCTAGGTCAGGGCCTGTATAGGAGGAACGTT	1.48	0.732	-0.667	0.189	-0.753	1.95	0.752	0.931	-0.43	0.141
CCTAGTTGGTCAAGGTCACTCACGCTATAGGTAC	3.8	3.42	1.94	3.17	0.615	3.67	2.44	3.08	0.743	2.05
TAGCCTAGGTCATGCGGGCCAGTTTAGTGTCGGC	3.92	3.15	0.212	1.71	-0.269	3.27	1.32	2.02	-0.211	1.01
ATCGAAAGGACGAGGTGAGTATAGAGAAAGGGAA	0.588	0.168	-0.177	-0.191	-0.00522	0.0333	0.589	-0.152	0.508	0.313
GCATATAGATAATACAAGGTGAAAGTCCGATTGT	0.079	0.0374	0.245	0.117	-0.118	0.578	1.21	0.513	0.278	0.522
TCTCGGAGGACAAGAAAGGTCAGAGCTCGACATC	2.65	3.41	2.12	2.65	-0.275	3.37	0.803	2.26	2.52	2.37
TCCCGGAGGACACGAAAGGTCAGAGCTCGACATC	3.13	3.95	2.89	2.93	-0.374	3.45	1.51	2.59	2.05	2.49
TAGCCTAGGTCAGCTCGGGCCAGTATACGCTATA	2.43	1.05	-0.68	0.599	-1.22	1.66	0.605	0.958	-0.317	0.418
CCTCGGAGGACAGAAGGTCAGAGCAGTCCGCTTT	1.47	1.7	0.116	1.25	-0.798	2.04	0.114	0.948	-0.57	0.201
CCTTACGGGTCACGAGGTTATCGCACGACGAGCG	6.89	4.91	0.648	4.02	0.0453	5.78	7.31	6.79	3.29	5.64
GAAACAGGGTCAGCTAGAGGCCAGAGTATGGAAA	5.08	2.78	-0.301	2.7	-0.705	4.97	4.24	3.85	0.859	2.72
TCGAGTAGGTTAGTCGGGGCATTTAGCCAACATA	0.338	0.346	-0.167	0.722	-0.677	0.819	-0.0847	0.976	1.17	1.04
CCTTACTGGTCACGAGGTTATAGCACGACGAGCG	1.49	1.46	0.682	1.36	0.455	2.04	1.77	1.97	-0.0752	1.04
GGAACGTGGGCAAGTTGATAGCAGAGTTTGATGG	-0.957	-0.763	-0.666	-0.678	-0.982	-0.579	0.382	-0.458	-0.337	-0.422
CGTCAGAGTTCAAGGTAACGTAACAGAAAGCAGC	5.49	5.11	1.85	3.2	0.38	4.54	2.92	3.58	0.864	2.39
TCTCGGAGGACACGAAGGTCATAGCTTTCCAGAG	2.87	2.73	1.72	2.61	-0.514	3.18	1.09	2.57	2.55	2.54
CCTTACTGGTCACTCCAGGTTATAGCATCGGAGT	0.959	4.64	1.95	1.39	0.798	0.503	0.265	0.0704	0.0345	0.0913
